Screening results: PubChem BioAssay, National Center for Advancing Translational Sciences (NCATS)
TRHR enhancer: allosteric enhancers of human TRH receptor | P34981 | TRHR cells, fluo-8 calcium fluorescence, EC20 TRH enhancement | enhancement, % at 2 µM | actives 0.66% (n = 360,000) | AID 493056; in the data active means enhancement above about 30%
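TRHR-expressing cells loaded with fluo-8 calcium dye were read kinetically (ex 480/em 530) during compound addition, then stimulated with an EC20 of TRH (10 nM final). Enhancement of the Gq-mediated intracellular calcium response was scored.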
D1 ag: human D1 receptor agonism. P21728. HEK293 T-REx D1 cells, calcium flux, agonist mode. activation, % at 2 µM. actives 1% (n = 360,000). AID 504660
Target sequence (P21728 whole entry, looked up): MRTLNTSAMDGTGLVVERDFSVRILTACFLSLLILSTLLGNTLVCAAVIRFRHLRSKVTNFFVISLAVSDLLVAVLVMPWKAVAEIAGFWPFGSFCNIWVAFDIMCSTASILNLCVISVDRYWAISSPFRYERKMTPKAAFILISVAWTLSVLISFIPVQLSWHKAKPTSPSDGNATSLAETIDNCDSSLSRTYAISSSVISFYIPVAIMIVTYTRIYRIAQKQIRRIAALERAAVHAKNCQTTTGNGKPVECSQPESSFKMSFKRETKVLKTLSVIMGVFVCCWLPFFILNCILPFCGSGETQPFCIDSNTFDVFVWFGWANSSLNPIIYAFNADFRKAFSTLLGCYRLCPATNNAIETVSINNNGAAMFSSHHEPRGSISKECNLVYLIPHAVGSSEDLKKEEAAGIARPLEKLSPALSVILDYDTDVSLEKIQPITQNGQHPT
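Inducible HEK293 T-REx D1 cells, force-coupled to calcium signalling, were plated at 4000 cells/well with tetracycline and held overnight at 30 C. After no-wash calcium dye loading, compound-evoked calcium rise over 180 s flagged agonists.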
D1 PAM: potentiators of human D1 dopamine receptor | P21728 | HEK293 TREx D1 cells, calcium flux, dopamine EC20 potentiation | potentiation, % at 10 µM | actives 0.036% (n = 360,000) | AID 504651; in the data active means potentiation above about 30%
D1 antagonist: human D1 dopamine receptor antagonism; actives 3.2% (n = 360,000); HEK293 TREx D1 cells, calcium flux, dopamine EC80; stronger effect = lower value; activity change, negative = inhibition, % at 10 µM; AID 504652; in the data active means activity change below about -30%
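Allosteric or orthosteric antagonism assessed as attenuation of the calcium response to EC80 dopamine, added 180 s after compound, in induced HEK293 Trex D1 cells loaded with no-wash calcium dye.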
TRHR ag: agonists of human TRH receptor; P34981; TRHR cells, calcium flux fluo-8, FDSS agonist mode; activation, % at 2 µM; actives 0.18% (n = 360,000); AID 493084
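Steps: seed TRHR cells overnight; add fluo-8 no-wash Ca dye, RT 30 min–1.5 h; record 10 s baseline; pin-transfer compounds; monitor fluorescence 1 cycle/s for the agonist window. Calcium increases flag candidate agonists.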
A number is an active result. Compounds with a hit are over-represented: about 4.7% of the library has one in this group of screens. Unless noted, no stated cut-off is given here; in the data, active means activation above about 30%; inactive means the rest.

Screening COc1ccc(-c2nnc3c4ccccc4c(-c4ccccc4)nn23)cc1 returned TRHR enhancer inactive, D1 ag inactive, D1 PAM inactive, D1 antagonist inactive and TRHR ag inactive.
COc1cc(NC(=O)N(Cc2ccco2)C2CCN(C(C)=O)CC2)cc(OC)c1OC was read as TRHR enhancer inactive, D1 ag inactive, D1 PAM inactive, D1 antagonist inactive and TRHR ag inactive.
Screening Cc1cccc(C(=O)NC2CC3CCCC(C2)N3Cc2ccccc2)c1 (stereo unspecified) returned TRHR enhancer inactive, D1 ag inactive, D1 PAM inactive, D1 antagonist -30.5 and TRHR ag inactive.
For O=C(c1ccc(Cl)cc1)C1CCCN(Cc2cccn2-c2cccnc2)C1 (stereo unspecified) the results were TRHR enhancer 32.8, D1 ag inactive, D1 PAM inactive, D1 antagonist inactive and TRHR ag inactive.
Screening Cn1c(N)c(C(=O)N/N=C/c2ccccc2)sc1=S returned TRHR enhancer 36, D1 ag inactive, D1 PAM inactive, D1 antagonist inactive and TRHR ag inactive.
NS(=O)(=O)c1ccc(NC(=O)CSc2n[nH]c(=O)n2Cc2ccccc2)cc1 was read as TRHR enhancer inactive, D1 ag inactive, D1 PAM inactive, D1 antagonist inactive and TRHR ag inactive.
Fc1ccc(N2CCN(c3nc(CN4CCOCC4)nc4scc(-c5ccccc5)c34)CC2)cc1 was read as TRHR enhancer inactive, D1 ag inactive, D1 PAM inactive, D1 antagonist -46 and TRHR ag inactive.
`COc1ccc(C2/C(=C(/O)c3ccc4c(c3)CC(C)O4)C(=O)C(=O)N2Cc2cccnc2)cc1` (stereo unspecified) gave TRHR enhancer inactive, D1 ag inactive, D1 PAM inactive, D1 antagonist -42 and TRHR ag inactive.
For CC(CCc1ccccc1)NC(=O)CSc1n[nH]c(-c2ccc(F)cc2)n1 (stereo unspecified) the results were TRHR enhancer inactive, D1 ag inactive, D1 PAM inactive, D1 antagonist inactive and TRHR ag inactive.
Cc1ccc(-c2noc(-c3ccc(N4CCOCC4)c([N+](=O)[O-])c3)n2)cc1 was read as TRHR enhancer inactive, D1 ag inactive, D1 PAM inactive, D1 antagonist inactive and TRHR ag inactive.
Screening COc1ccc(NC(=O)CSc2nc(-c3ccc(F)cc3)[nH]c2-c2ccc(C)cc2)cc1OC returned TRHR enhancer inactive, D1 ag inactive, D1 PAM inactive, D1 antagonist inactive and TRHR ag inactive.
`COc1ccc(-c2nc(SCC(=O)Nc3ccccc3)c(-c3ccc(F)cc3)[nH]2)cc1OC` gave TRHR enhancer inactive, D1 ag inactive, D1 PAM inactive, D1 antagonist -47 and TRHR ag inactive.
Screening COc1ccc2nc3oc(C(=O)N(C)c4ccc(Cl)cc4)cc3cc2c1 returned TRHR enhancer inactive, D1 ag inactive, D1 PAM inactive, D1 antagonist inactive and TRHR ag inactive.
CSc1nc(N)nc(SCC(=O)Nc2cccc(F)c2)c1C#N was read as TRHR enhancer inactive, D1 ag inactive, D1 PAM inactive, D1 antagonist -44.5 and TRHR ag inactive.
For COc1cc(C(=O)N(CCc2ccccc2)C2=CC3CCC(C2)N3C)cc(OC)c1OC (stereo unspecified) the results were TRHR enhancer inactive, D1 ag inactive, D1 PAM inactive, D1 antagonist inactive and TRHR ag inactive.
CCCCc1nn2c(=O)cc(COC(=O)c3cccc(OC)c3)nc2s1 was read as TRHR enhancer inactive, D1 ag inactive, D1 PAM inactive, D1 antagonist inactive and TRHR ag inactive.
Screening Cc1noc(/C=C/c2ccc(-c3ccccc3Cl)o2)c1[N+](=O)[O-] returned TRHR enhancer inactive, D1 ag 133.5, D1 PAM inactive, D1 antagonist inactive and TRHR ag 31.8.
COc1ccc(NC(=O)Cn2c(=O)n(-c3cccc(C)c3)c(=O)c3c2c2cc(C)ccc2n3C)cc1Cl was read as TRHR enhancer inactive, D1 ag inactive, D1 PAM inactive, D1 antagonist inactive and TRHR ag inactive.
COc1ccc(-c2nsc(NC(=O)c3oc4ccccc4c3C)n2)cc1 was read as TRHR enhancer inactive, D1 ag inactive, D1 PAM inactive, D1 antagonist inactive and TRHR ag inactive.
`O=[N+]([O-])c1cc(Br)c2nsnc2c1N1CCOCC1` gave TRHR enhancer inactive, D1 ag inactive, D1 PAM inactive, D1 antagonist -44.5 and TRHR ag inactive.
Screening Cc1ccc(CC(=O)NCc2nc(-c3ccccc3)no2)cc1 returned TRHR enhancer inactive, D1 ag inactive, D1 PAM inactive, D1 antagonist inactive and TRHR ag inactive.
For Cn1c(=O)c(C(=O)COc2ccc(C#N)cc2)c(N)n(Cc2ccccc2)c1=O the results were TRHR enhancer inactive, D1 ag 58.8, D1 PAM inactive, D1 antagonist inactive and TRHR ag inactive.
For CN(C)CCC=C1c2ccccc2CCc2ccccc21 the results were TRHR enhancer inactive, D1 ag inactive, D1 PAM inactive, D1 antagonist -66.7 and TRHR ag inactive.
CCc1ccc(-c2ccc3nnc(SCC(=O)Nc4cccc(C(C)=O)c4)n3n2)cc1 was read as TRHR enhancer inactive, D1 ag inactive, D1 PAM inactive and TRHR ag inactive.
For CCC(C)(C)n1nnnc1C(c1cc2ccc(OC)cc2[nH]c1=O)N1CCc2ccccc2C1 (stereo unspecified) the results were TRHR enhancer inactive, D1 ag inactive, D1 PAM inactive, D1 antagonist inactive and TRHR ag inactive.
`Cc1ccc(NC(=O)c2cc([N+](=O)[O-])ccc2N2CCOCC2)cc1C` gave TRHR enhancer inactive, D1 ag inactive, D1 PAM inactive, D1 antagonist -30 and TRHR ag inactive.
CCOC(=O)c1sc(NC(=O)Nc2ccc(Cl)cc2)cc1C was read as TRHR enhancer inactive, D1 ag inactive, D1 PAM inactive, D1 antagonist -58 and TRHR ag inactive.
CNc1oc(-c2ccco2)nc1C#N was read as TRHR enhancer inactive, D1 ag inactive, D1 PAM inactive, D1 antagonist inactive and TRHR ag inactive.
Screening CCCOc1ccc(-c2c(C(=O)N/N=C/c3ccc(C)cc3)nnn2-c2nonc2N)cc1 returned TRHR enhancer inactive, D1 ag inactive, D1 PAM inactive, D1 antagonist inactive and TRHR ag inactive.
`Cc1ccc(NC(=O)Cn2cc(C(=O)C3CCCCC3)c3ccccc32)c(C)c1` gave TRHR enhancer inactive, D1 ag inactive, D1 PAM inactive, D1 antagonist inactive and TRHR ag inactive.
CCc1ccc(NC(=O)C2CCCN(c3nn4cc(-c5ccc(OC)cc5)nc4s3)C2)cc1 (stereo unspecified) was read as TRHR enhancer inactive, D1 ag inactive, D1 PAM inactive, D1 antagonist inactive and TRHR ag inactive.
